# Bioassay records deposited in PubChem BioAssay by The Scripps Research Institute Molecular Screening Center.
# FBW7 act: human FBW7 E3 ligase activation, primary screen; AlphaScreen FBW7–phospho-cyclin E peptide binding, activator screen; Q969H0; normalized activity (activation), % at 26.1 µM; AID 1259310; hit rate 0.13% among 650,000; in the data active = normalized activity above about 1.9%;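 note: purified mutant Fbw7 with reduced substrate affinity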
# MITF primary: blocks human microphthalmia-associated transcription factor. AlphaScreen MITF homodimerization, bead proximity signal. inhibition, % at 2.6 µM. hit rate 0.91% among 650,000. AID 1259374; in the data active = inhibition above about 50%;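 note: 0% = vehicle wells with protein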
# TEAD-YAP block: TEAD-YAP interaction inhibition. inhibition, % at 9.12 µM. hit rate 1.4% among 640,000. HEK-TIYL cells, TEAD-Gal4/YAP UAS-luciferase luminescence; in the data active = inhibition above about 32%;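 note: 0% = median of test compound wells and 100% = reference inhibitor wells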
# GPR151 activ: human GPR151 activation; Q8TDV0; hit rate 1% among 650,000; PathHunter beta-arrestin GPR151 cells, luminescence; AID 1508602; activation, % at 11.2 µM; in the data active = activation above about 4.9%;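 note: 0% = median of compound wells and 100% = cells with positive control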
# Target sequence (Q8TDV0 whole entry, looked up): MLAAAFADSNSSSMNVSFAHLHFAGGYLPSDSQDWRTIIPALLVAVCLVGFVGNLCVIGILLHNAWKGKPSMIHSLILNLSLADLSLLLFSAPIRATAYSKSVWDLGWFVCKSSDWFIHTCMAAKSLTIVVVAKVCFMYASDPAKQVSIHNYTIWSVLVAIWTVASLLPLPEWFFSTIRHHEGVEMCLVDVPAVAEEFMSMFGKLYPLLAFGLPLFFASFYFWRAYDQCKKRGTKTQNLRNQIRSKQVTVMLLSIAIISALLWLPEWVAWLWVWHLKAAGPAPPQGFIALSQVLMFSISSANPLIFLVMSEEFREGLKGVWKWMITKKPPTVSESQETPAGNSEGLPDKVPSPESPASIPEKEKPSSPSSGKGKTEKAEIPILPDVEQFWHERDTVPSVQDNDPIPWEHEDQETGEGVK
# * marks the source's active call; other numbers are inactive results. This is a sample that favours compounds with a hit; in the whole collection about 3.5% have one here.
SMILES,FBW7 act,MITF primary,TEAD-YAP block,GPR151 activ
Cc1[nH]n(-c2ccccc2)c(=O)c1/C=N/Nc1nncc(-c2ccccc2)n1,0,-22,42*,1
COCCNCCCOc1cc(C)ccc1C(C)(C)C,0,24,-1,-1
Oc1ccc(CCNc2nc(Nc3ncccn3)nc3c2ncn3-c2ccccc2)cc1,0,19,15,-1
Cc1nc(NCCNC(=O)COc2ccccc2)c2c3c(sc2n1)CCCC3,0,2,45*,0
CCOCCCNC1CCN(c2nc(C)c3cc(OC)ccc3n2)CC1,0,-5,49*,1
Cc1ccc2[nH]c3nc(N/N=C/c4ccc(O)cc4O)nnc3c2c1,-2,22,63*,1
O=C(N/C(=C\c1ccccc1F)C(=O)N1CC2CC(C1)c1cccc(=O)n1C2)c1ccccc1Br (stereo unspecified),0,10,-12,0
CCOC(=O)c1csc2c1CCC/C2=N/O,0,-6,51*,0
COc1ccc(Br)cc1/C=N/Nc1nnc2c(n1)[nH]c1ccccc12,2.1*,19,-4,0
O=C(COC(=O)c1ccccc1O)c1ccc(Br)cc1,0,18,-22,-2
CCCCCCn1nc(C(=O)Nc2cc(C(N)=O)cc(C(N)=O)c2)c2ccccc2c1=O,2.1*,-11,-4,2
O=C(CNCCCN1CCOCC1)Nc1ccc(N2CCCCC2)cc1,0,50,-2,1
O=C(COC(=O)CN1C(=O)COc2ccccc21)NC1CCCC1,0,9,-1,-1
CCn1c2ccccc2c2cc(CNC3CCCc4ccccc43)ccc21 (stereo unspecified),0,32,8,2
Cc1ccc(-c2c(NC3CCCC3)c(=O)c2=O)cc1C,0,12,32*,1
C=CCNC(=S)NNc1nc(Nc2ccccc2)nc(N2CCCCC2)n1,0,15,34*,1
COc1ccc(NC(=O)c2cccc3ccccc23)cc1,0,-3,-4,-1
Cc1ccnc(N2CCC(C(=O)Nc3ccc(C(C)(C)C)cc3)CC2)n1,0,-6,-9,0
CCCCCOC(=O)C1=C(C)Nc2ncnn2C1c1ccc(OC)c(OC)c1OC (stereo unspecified),0,16,8,-1
O=C(CSCc1ccc(Cl)cc1)N1CCN(C(c2ccccc2)c2ccccc2)CC1,0,0,7,0
O=C(NC1CC1)c1ccc(-c2nc(NCCN3CCOCC3)c3ncn(-c4ccccc4)c3n2)cc1,0,-2,67*,0
COc1ccc(/C=N/NC(=O)c2cc(O)c(O)c(O)c2)cc1Cn1cnc([N+](=O)[O-])n1,0,97*,5,-1
O=C(N/N=C/c1cc([N+](=O)[O-])ccc1O)c1ccccc1[N+](=O)[O-],-1,69*,7,0
Cc1noc(C)c1-c1cc(NCCN(C(C)C)C(C)C)nc(N)n1,0,14,-2,-1
COc1cccc(/C=N/Nc2nnc(C)n2N)c1O,0,11,-1,-1
SMILES,FBW7 act,MITF primary,TEAD-YAP block,GPR151 activ
Cc1cccc(Cl)c1OCCCCn1ccnc1,0,1,1,-1
CCOc1cc(CN2CCN(Cc3ccccc3OC)CC2)ccc1OC,0,29,3,3
COc1ccc(NC(=S)Nc2ccc(S(N)(=O)=O)cc2)c(OC)c1,0,3,-4,0
Oc1ccccc1/C=N\Nc1ncc(F)c(N2CCOCC2)n1,-1,88*,-27,0
O=C(N/N=C/c1ccc(O)cc1O)c1ccc(O)cc1,-1,-1,-22,-2
COc1ccc2c(c1)sc1nc(-c3cc4ccccc4oc3=O)cn12,0,-3,84*,0
Cc1ccc(S(=O)(=O)N(CC(=O)Nc2ccc(C)c(C)c2)c2cccc(Cl)c2)cc1,0,1,0,-1
CCOC(=O)c1ccc(OCC2c3cc(OC)c(OC)cc3CCN2C(=O)c2ccc(OCC)c(OCC)c2)cc1 (stereo unspecified),0,-4,4,0
COc1cc(C2CC(=O)Nc3cc4c(cc32)OCO4)cc(OC)c1OC (stereo unspecified),0,-7,49*,0
CC(C)(C)n1cc(-c2cnc3ccccc3n2)cn1,0,9,78*,-8
O=C(O[C@@H]1Cc2c(O)cc(O)cc2O[C@@H]1c1cc(O)c(O)c(O)c1)c1cc(O)c(O)c(O)c1,0,77*,2,-1
COc1ccccc1CNc1ncnc2sc(C)c(C)c12,0,-1,2,1
C/C(=N\Nc1cc(-n2cc(C)cn2)ncn1)c1ccccc1,0,4,-10,0
